Assay outcomes: PubChem, several laboratories
This is a sample that favours compounds with a hit; in the whole collection about 27% have one here.
CYP2C19 activ: human CYP2C19 activators, primary screen, biochemical, luminescence; activation factor at 5 µM; 96,000 tested, under 10 active; recombinant CYP2C19, luciferin-H EGE luminescence; stronger effect = higher value; 0 = fully inhibited enzyme, 1 = untreated enzyme; Cytochrome P450 2C19 (Homo sapiens), P33261; AID 1025, 2008;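 active means activation factor of at least 2 at 5 µM in the primary screen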;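 further: 0 = wells with 2.5 mM tranylcypromine and 1 = vehicle-only wells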
CYP2C9 inh: blockers of cytochrome P450 2C9 activity – biochemical, luminescence, ADME assay, primary screen; P11712; inhibition, % at 5 µM; CYP2C9 Supersomes, luciferin-H conversion; actives 20% (n = 96,000);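 active means blocking of liver enzyme CYP2C9 beyond about 50% at 5 µM, limit read from the data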
Target sequence (P11712 whole entry, looked up): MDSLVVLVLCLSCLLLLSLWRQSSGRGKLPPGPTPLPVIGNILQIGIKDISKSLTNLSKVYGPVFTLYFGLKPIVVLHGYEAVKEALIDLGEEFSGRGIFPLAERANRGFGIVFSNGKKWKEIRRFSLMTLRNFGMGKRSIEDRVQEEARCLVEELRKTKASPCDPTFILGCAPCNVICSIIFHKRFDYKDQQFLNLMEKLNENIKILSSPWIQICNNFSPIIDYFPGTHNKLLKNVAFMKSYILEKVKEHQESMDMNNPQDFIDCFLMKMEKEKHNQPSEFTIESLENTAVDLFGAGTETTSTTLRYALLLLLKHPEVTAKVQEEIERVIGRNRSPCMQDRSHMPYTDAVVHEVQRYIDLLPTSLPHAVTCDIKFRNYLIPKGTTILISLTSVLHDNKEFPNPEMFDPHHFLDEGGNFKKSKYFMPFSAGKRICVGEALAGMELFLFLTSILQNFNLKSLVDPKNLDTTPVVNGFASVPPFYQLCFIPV
sEH inh: soluble epoxide hydrolase inhibitors, primary screen, biochemical, human sEH; Bifunctional epoxide hydrolase 2 (Homo sapiens), P34913; recombinant human sEH enzymatic activity assay; inhibition, % at 2 µM; actives 0.34% (n = 91,000); AID 707, 2007; in the data active means inhibition above about 80%
CYP2C19 inh: blockers of cytochrome P450 2C19 activity – biochemical, luminescence, ADME assay, primary screen; AID 778, 2007; P33261; actives 21% (n = 96,000); inhibition, % at 5 µM; CYP2C19 Supersomes, luciferin-H EGE luminescence, 30 min;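 active means CYP2C19 inhibition above a set limit at 5 µM in the primary screen, cut at about 50% in these data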;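 further: plate controls were negative control wells for no effect and 2.5 mM tranylcypromine positive control for full effect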
CYP2C9 act: human CYP2C9 activators, primary screen, biochemical, luminescence; Cytochrome P450 2C9 (Homo sapiens), P11712; actives 1.4% (n = 96,000); activation factor at 5 µM; recombinant CYP2C9, luciferin-H conversion; stronger effect = higher value; factor 1 = untreated enzyme, 0 = blocked;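 active means activation factor of 2 or more for CYP2C9 at a 5 µM dose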;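 further: 0 = sulfaphenazole-blocked wells and 1 = vehicle-only wells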
sEH act: soluble epoxide hydrolase activators, primary screen, biochemical, human sEH; actives 0.04% (n = 91,000); purified human sEH enzymatic activity, activator screen; AID 717, 2007; Bifunctional epoxide hydrolase 2 (Homo sapiens), P34913; activation, % at 2 µM; in the data active means activation above about 37%
Numbers without * were called inactive; . = no result given.

SMILES	CYP2C19 activ	CYP2C9 inh	sEH inh	CYP2C19 inh	CYP2C9 act	sEH act
CC(C)[C@H](NC(=O)OC(C)(C)C)C(=O)N/N=C/c1cccc2nccnc12	1	23	1	-5	0.8	-2
Cc1c(CCO)c(=O)n(-c2ccccc2)n1S(=O)(=O)c1c(Cl)cc(Cl)cc1Cl	0.4	36	-5	57*	0.6	4
CCCCCCCCn1c(=O)c(C(=O)OCC)c(O)c2ccccc21	0.6	78*	0	42	0.2	-2
CC(C)C(NS(=O)(=O)c1ccc2c3c(cccc13)C(=O)N2)C(=O)O (stereo unspecified)	1	3	7	-1	1	-5
CCOC(=O)CCN(Cc1sccc1C)S(=O)(=O)c1ccc(F)cc1	0.1	66*	-14	85*	0.3	11
CCOc1ccc(C(C)=O)cc1CC(C(N)=O)C(N)=O	1	9	9	3	0.9	-6
Cc1cc(C)n2nc(C(=O)Nc3ccc4c(c3)OCO4)cc2n1	0.9	9	1	5	0.9	-2
O=C(CC(c1ccccc1)c1cc(Br)ccc1O)NCc1ccco1 (stereo unspecified)	0	99*	-13	99*	0	17
Cc1ccc(-c2ccc(CCC(=O)O)n2-c2cccc(O)c2)cc1	0.6	57*	3	44	0.4	-1
CS(=O)(=O)N1CCc2ccccc2C1	.	.	0	.	.	-1
Cc1nn(Cc2ccccc2)c(C)c1NC(=O)CSc1nc(C2CC2)nc2c1cnn2-c1ccccc1	0.9	64*	12	11	0.4	-9
C/C(=N/NC(=O)c1ccc2c(c1)OCO2)c1cccc(NC(=O)C(C)(C)C)c1	1	38	8	4	0.6	-6
COC(=O)C1=C(C)OC(N)=C(C#N)C1c1ccsc1 (stereo unspecified)	.	.	16	.	.	-12
COc1ccc(NC(=O)C(C/C=C(/C)Cl)C(C)=O)cc1 (stereo unspecified)	.	.	-8	.	.	11
CCCn1c(SCC(=O)N2CCN(c3ccccc3)CC2)nc2ccccc2c1=O	0	93*	-14	97*	0.1	13
O=C(CCCn1c(SCC(=O)c2ccc(F)cc2)nc2ccccc2c1=O)NCc1ccccc1	0.3	90*	17	71*	0.1	-20
O=C(NCCN1C(=O)CSC1=O)c1ccccc1	1	-14	-17	-1	1.1	15
CCOC(=O)Cc1csc(NC(=O)Cc2cccs2)n1	0.8	46	6	22	0.5	-6
CCOC(=O)C1=C(C)N=C2SC(CC)C(=O)N2C1c1cccc(F)c1 (stereo unspecified)	0.1	75*	14	91*	0.2	-12
COc1ccccc1N=Cc1nc(-c2ccccc2)oc1OC(C)=O	.	.	6	.	.	-10
Cc1cc(C)c(C)c(S(=O)(=O)NCc2ccc(C(=O)N3CCCCC3)cc2)c1C	.	.	12	.	.	-8
NC(=O)c1cc(S(=O)(=O)NC2CCCCC2)co1	0.8	7	.	21	0.9	.
CC(C)(C)c1csc(N(CCC#N)CCC#N)n1	0.5	56*	1	54*	0.4	0
COCC(C)NC(=O)c1noc2c1CCc1cc(OC)ccc1-2 (stereo unspecified)	1	-36	.	2	1.4	.
CCOC(=O)C1=C(C)OC(N)=C(C#N)C1c1ccoc1 (stereo unspecified)	0.5	16	.	54*	0.8	.
SMILES	CYP2C19 activ	CYP2C9 inh	sEH inh	CYP2C19 inh	CYP2C9 act	sEH act
CN(C(=O)c1ccncc1)C1CC(C)(C)N(O)C(C)(C)C1	0	8	10	96*	0.9	-7
Cc1ccccc1NC(=O)c1ccc(CN2CCc3ccccc3C2)cc1	0.7	27	-2	32	0.7	4
CCCc1cc(=O)[nH]c(SCCOC(=O)c2ccccc2)n1	0.5	71*	-12	54*	0.3	11
Cc1cc(OCc2nn[nH]n2)c2c(C)c(CC(=O)O)c(=O)oc2c1	1	6	-24	0	0.9	22
CN(C)c1cccc(C(=O)Nc2ccc(N3CCOCC3)cc2)c1	1	-81	-5	2	1.8	8
Cc1ccccc1S(=O)(=O)Cc1ccc(C(=O)NCCN2CCN(Cc3ccccc3)CC2)o1	0.9	50	.	12	0.5	.
CCSc1nnnn1-c1ccccc1	0.7	9	-12	32	0.9	9
CCCc1[nH]nc2c1C(c1cc(OC)ccc1F)C(C#N)=C(N)O2 (stereo unspecified)	0.2	88*	39	81*	0.1	-39
COc1ccc2[nH]c3nc(SCc4nnc(-c5ccccc5)o4)nnc3c2c1	0.5	64*	-16	50	0.4	12
CCSc1nnc(NC(=O)c2ccc(Br)s2)s1	1	57*	-1	0	0.4	-2
COc1ccc(CCNC(=O)c2cccnc2)cc1	0.7	29	-8	35	0.7	9
CCCCNC(=O)Nc1ccnn1C1CCCCC1	0.4	15	.	57*	0.8	.
COc1ccc(CCNc2oc(-c3ccco3)nc2C#N)cc1	.	.	-4	.	.	8
Cc1ccc(C(=O)C2=C(O)C(=O)N(CCCn3ccnc3)C2c2ccc(OC(C)C)cc2)o1 (stereo unspecified)	0.8	57*	-2	20	0.4	0
Cc1ccc(SCC(=O)NC(C)(C)C)cc1	0.8	13	12	16	0.9	-14
O=C(c1cccs1)N1CCN=C1SCc1cccnc1	0.4	25	7	55*	0.7	-5
C/C(=C\C(=O)C(F)(F)F)Nc1ccc(C(F)(F)F)cc1	1	2	-3	4	1	4
O=C(NNC(=O)c1cccnc1)Nc1ccc(Cl)c(Cl)c1	0.6	8	7	38	0.9	-8
Cc1nn(-c2ccccc2)c(C)c1NC(=O)c1ccc(S(=O)(=O)N2CCCC2)cc1	0.9	57*	-9	12	0.4	8
COc1cccc(C2C(C(=O)c3cc4cccc(OC)c4o3)=C(O)C(=O)N2c2cc(C)on2)c1OC (stereo unspecified)	0.9	85*	-8	10	0.1	7
COc1ccc(CCNC(=O)CSc2nnc(CNC(=O)c3ccccc3F)o2)cc1OC	0.9	15	8	6	0.8	-6
COc1cc(C=O)ccc1OCc1c(C)noc1C	0.2	48	7	85*	0.5	-9
COC(=O)C(=O)Nc1nnc(COc2ccccc2)s1	1.1	3	-8	-12	1	10
